The nature of experiment [1]: Nuclear factor erythroid 2-related factor 2/antioxidant responsive element (Nrf2/ARE) small molecule agonists: qHTS cell viability counter screen in human keratinocytes (AID 1919968; active means well fitted curve in the direction sought with a large enough effect in the repeat runs; an effect the other way counts as inactive or inconclusive; further: nearly all actives have a fitted effect of over 55% in size; further: potency means the concentration at half of the fitted maximal effect). A digest of the protocol: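 Parallel cytotoxicity read: KeratinoSens HaCaT cells, compound treatment 23 h, viability by CellTiter-Fluor fluorescence 1 h post-reagent.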
(Quantitative high-throughput screening tests each substance at several concentrations.)

The target in experiment [2] is KiSS-1 receptor (Homo sapiens) (UniProt Q969F8). Put plainly: Human kisspeptin (KISS1R) small molecule agonists, calcium flux assay in KISS1R-HEK293 cells (AID 1920064; active means well fitted curve in the direction sought with a large enough effect in the repeat runs; an effect the other way counts as inactive or inconclusive). In a few lines:
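Triplicate 15-concentration series were applied to dye-loaded human KISS1R HEK293 cells, and agonist-evoked calcium fluorescence was captured for 3 min.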
A general note: Calcium assays in cells follow changes in intracellular calcium, usually with a dye or a luminescent sensor.

The nature of experiment [3]: G protein-coupled receptor (GPCR) small molecule agonists, calcium flux assay: HEK293 wild type cell line counter screen (AID 1920065). A digest of the protocol: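 Non-specific calcium responders were flagged by adding DMSO-dissolved compounds to dye-loaded cells and reading 480/540 nm fluorescence each second for 3 min; ATP served as positive control.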
Experiment [4] can be described thus: p53 small molecule agonists, cell-based qHTS assay with human liver microsomes (AID 1963577). A digest of the protocol:
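p53RE-bla reporter cells were pre-incubated 5 h at 37 C, then treated with compounds plus human liver microsomes (0.5 mg/mL final) and NADPH (0.5 mg/mL final) for 16 h at 37 C. Beta-lactamase activity was read by LiveBLAzer fluorescence after 2 h at room temperature.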

Experiment [5] is described as follows: p53 small molecule agonists, cell-based qHTS assay with rat liver microsomes (AID 1963578). A digest of the protocol:
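p53RE-bla cells were exposed to compounds together with rat liver microsomes (0.5 mg/mL final) and NADPH (0.5 mg/mL final) for 16 h at 37 C, then read by LiveBLAzer beta-lactamase fluorescence after 2 h at room temperature.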

Experiment [6] is described as follows: p53 small molecule agonists, cell-based qHTS assay with human liver microsomes: qHTS cell viability counter screen (AID 1963579). Further: nearly all actives have a fitted effect of over 45% in size. Further: potency means the concentration at half of the fitted maximal effect. In a few lines:
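p53RE-bla cells (4,000/well) were pre-incubated 5 h at 37 C, then given compounds in DMSO plus human liver microsomes (0.5 mg/mL final) and NADPH (0.5 mg/mL final) for 16 h at 37 C. Viability was read by CellTiter-Glo luminescence.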

The nature of experiment [7]: p53 small molecule agonists, cell-based qHTS assay with rat liver microsomes: qHTS cell viability counter screen (AID 1963580). Further: nearly all actives have a fitted effect of over 45% in size. Further: potency means the concentration at half of the fitted maximal effect. A digest of the protocol:
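After the beta-lactamase ratio was read, CellTiter-Glo was added to the same wells and luminescence measured at 30 min; cells had been treated 16 h at 37 C with compounds, rat liver microsomes and NADPH (0.5 mg/mL final each).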

Experiment [8] can be described thus: p53 small molecule agonists, cell-based qHTS assay: qHTS cell viability counter screen (AID 1963581). Further: nearly all actives have a fitted effect of over 45% in size. A digest of the protocol: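 Multiplexed with the reporter read, a CellTiter-Glo step (30 min, room temperature) gauges ATP-based viability of HCT-116 p53RE-bla cells after 16 h compound incubation at 37 C.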
Experiment [9] in a line: p53 small molecule agonists, cell-based qHTS assay (AID 1963582; active means well fitted activation curve with a large enough effect in the signal ratio in the repeat runs, not every such curve was filed as active; the % refers to the signal ratio). A digest of the protocol: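 Beta-lactamase reporter cells (p53RE-bla) treated with compounds for 16 h at 37 C; FRET substrate, 2 h, room temperature; fluorescence intensity.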
For experiment [10], the target named is 5-hydroxytryptamine receptor 2A (Homo sapiens) (UniProt P28223). Put plainly: 5-hydroxytryptamine receptor 2A (HTR2A) small molecule antagonists, cell-based qHTS assay (AID 1963586). Further: nearly all actives have a fitted effect of over 45% in size. A digest of the protocol: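 CHO cells stably expressing human HTR2A were plated for 18 h at 37 C, then loaded with calcium dye for 1 h. Compounds were preincubated 5 min at room temperature before DOI (4 nM solution) was added. Kinetic fluorescence was read for 3 min.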

Experiment [11] shares this target. Put plainly: 5-hydroxytryptamine receptor 2A (HTR2A) small molecule agonists, cell-based qHTS assay (AID 1963587). Further: nearly all actives have a fitted effect of over 30% in size. In a few lines:
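CHO cells stably expressing human HTR2A, plated 18 h, loaded with calcium dye 1 h at 37 C. Agonist mode: compounds added and intracellular calcium fluorescence recorded kinetically for 2 min at 1 sec intervals.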

The target of experiment [12] is Muscarinic acetylcholine receptor M1 (Homo sapiens) (UniProt P11229). Put plainly: Cholinergic receptor muscarinic 1 (CHRM1) small molecule antagonists, cell-based qHTS assay (AID 1963588). Further: nearly all actives have a fitted effect of over 40% in size. In a few lines: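 Compounds were tested at 15 concentrations in three independent runs. Dye-loaded CHRM1-CHO cells were exposed 5 min at room temperature before stimulation by acetylcholine added at 50nM. Intracellular calcium was read kinetically on FDSS for 3 min.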

Experiment [13] shares this target. The experiment in a line: Cholinergic receptor muscarinic 1 (CHRM1) small molecule agonists, cell-based qHTS assay (AID 1963589). Further: nearly all actives have a fitted effect of over 35% in size. In a few lines: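 qHTS, 15-point titration, 3 independent runs: compounds pin-transferred onto dye-loaded CHRM1-CHO cells (human M1), calcium fluorescence followed every second to detect agonism.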
A short description of experiment [14]: cAMP Responsive Elements (CRE) small molecule agonists, cell-based qHTS assay (AID 1963590). A digest of the protocol: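 Quantitative HTS for CRE agonists: HEK 293T CRE-bla cells, overnight plating, 3 h compound incubation at 37 C/5% CO2, then 2 h room-temperature LiveBLAzer B/G FRET substrate loading.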
A short description of experiment [15]: cAMP Responsive Elements (CRE) small molecule antagonists, cell-based qHTS assay (AID 1963591; active means well fitted inhibition curve with a large enough effect in the signal ratio in the repeat runs, not every such curve was filed as active; the % refers to the signal ratio). In a few lines: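 Fluorescence intensity from cleaved LiveBLAzer B/G substrate (2 h, room temperature) quantified CRE-bla activity in HEK 293T cells exposed 3 h to compound with 0.25 uM final NKH477.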
In experiment [16] the target is Beta-2 adrenergic receptor (Homo sapiens) (UniProt P07550). The experiment in a line: Adrenergic beta2 receptor (ADRB2) small molecule antagonists, cell-based qHTS assay (AID 1963592). Further: nearly all actives have a fitted effect of over 50% in size. Further: potency means the concentration at half of the fitted maximal effect. In a few lines:
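Assay format: CHO-ADRB2 cells, 18-20hr seeding at 37C/5% CO2, then compound plus 1nM isoproterenol agonist mix for 0.5hr RT. Homogeneous time-resolved fluorescence cAMP detection after 1hr, expressed as 665/615 nm ratio.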

Experiment [17] has the same target. Put plainly: Adrenergic beta2 receptor (ADRB2) small molecule agonists, cell-based qHTS assay (AID 1963593).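 Further: CHO cells stably overexpressing human ADRB2.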 A digest of the protocol: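 CHO cells stably over-expressing ADRB2 were plated overnight at 37C, then dosed with compounds plus a stimulation mix containing 100uM IBMX and 25uM Ro-20-1724 for 0.5hr at room temperature. cAMP was measured by HTRF competition, 1hr.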

Experiment [18] deals with D(2) dopamine receptor (Homo sapiens) (UniProt P14416). Put plainly: Dopamine D2 receptor (DRD2) small molecule agonists, cell-based qHTS assay (AID 1963594). Further: nearly all actives have a fitted effect of over 35% in size. A digest of the protocol:
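HEK293 cells stably expressing human DRD2, pre-treated with PDE inhibitor Ro20-1724 (0.1 mM final) and compound 10 min at room temperature, then stimulated with NKH477 (200nM […]) for 30 min. cAMP read by HTRF (665/620 nm).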

The target is the same in experiment [19]. Put plainly: Dopamine D2 receptor (DRD2) small molecule antagonists, cell-based qHTS assay (AID 1963595; active means well fitted inhibition curve with a large enough effect in the signal ratio in the repeat runs, with a control signal flat; the % refers to the signal ratio). A digest of the protocol: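 HEK293 cells stably expressing DRD2, preincubated with 0.1 mM Ro20-1724 and compounds 10 min, were stimulated with 200 nM NKH477 plus 12 nM quinpirole for 30 min at room temperature; cAMP measured by HTRF (665/620 nm).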

Experiment [20] concerns the target Gonadotropin-releasing hormone receptor (Homo sapiens) (UniProt P30968). Put plainly: Human gonadotropin-releasing hormone receptor (GnRHR) small molecule agonists, calcium flux assay in GnRHR-HEK293 cells (AID 1920063). Further: nearly all actives have a fitted effect of over 35% in size. A digest of the protocol: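 Calcium flux, agonist mode, human GnRHR stably integrated in HEK293; dye 1 h at 37 C before compound; Ex/Em=480/540 kinetic read, 3 min; 15 concentrations, triplicate.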

Experimental findings from PubChem BioAssay (Tox21) are described below.

Inconclusive results are not listed. Calls of active or inactive are those of the source. Unless noted, the call rests on the fitted dose curve.

D(2) dopamine receptor (Homo sapiens), sequence (P14416 whole entry, looked up): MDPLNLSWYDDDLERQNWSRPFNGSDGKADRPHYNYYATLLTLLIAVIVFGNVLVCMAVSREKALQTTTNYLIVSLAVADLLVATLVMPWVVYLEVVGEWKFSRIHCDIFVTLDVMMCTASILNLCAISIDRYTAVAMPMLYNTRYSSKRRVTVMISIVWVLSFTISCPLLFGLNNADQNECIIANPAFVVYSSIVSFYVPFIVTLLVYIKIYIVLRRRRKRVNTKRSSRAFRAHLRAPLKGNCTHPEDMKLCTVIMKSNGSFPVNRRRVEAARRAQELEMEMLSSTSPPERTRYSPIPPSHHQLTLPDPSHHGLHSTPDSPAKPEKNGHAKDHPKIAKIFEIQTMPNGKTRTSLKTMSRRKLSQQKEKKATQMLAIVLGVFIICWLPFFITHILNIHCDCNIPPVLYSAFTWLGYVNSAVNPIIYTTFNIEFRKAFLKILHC
Beta-2 adrenergic receptor (Homo sapiens), sequence (P07550 whole entry, looked up): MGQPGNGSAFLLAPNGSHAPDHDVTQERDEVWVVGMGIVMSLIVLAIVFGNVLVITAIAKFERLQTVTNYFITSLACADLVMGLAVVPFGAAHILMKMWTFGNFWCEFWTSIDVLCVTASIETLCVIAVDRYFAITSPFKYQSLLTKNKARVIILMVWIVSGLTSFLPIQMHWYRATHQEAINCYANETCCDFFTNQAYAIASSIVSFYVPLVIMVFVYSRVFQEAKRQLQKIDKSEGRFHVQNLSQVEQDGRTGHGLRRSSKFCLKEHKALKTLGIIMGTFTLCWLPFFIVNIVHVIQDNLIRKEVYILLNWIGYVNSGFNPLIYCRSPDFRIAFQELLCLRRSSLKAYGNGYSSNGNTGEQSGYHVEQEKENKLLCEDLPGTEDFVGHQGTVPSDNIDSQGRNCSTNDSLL
5-hydroxytryptamine receptor 2A (Homo sapiens), sequence (P28223 whole entry, looked up): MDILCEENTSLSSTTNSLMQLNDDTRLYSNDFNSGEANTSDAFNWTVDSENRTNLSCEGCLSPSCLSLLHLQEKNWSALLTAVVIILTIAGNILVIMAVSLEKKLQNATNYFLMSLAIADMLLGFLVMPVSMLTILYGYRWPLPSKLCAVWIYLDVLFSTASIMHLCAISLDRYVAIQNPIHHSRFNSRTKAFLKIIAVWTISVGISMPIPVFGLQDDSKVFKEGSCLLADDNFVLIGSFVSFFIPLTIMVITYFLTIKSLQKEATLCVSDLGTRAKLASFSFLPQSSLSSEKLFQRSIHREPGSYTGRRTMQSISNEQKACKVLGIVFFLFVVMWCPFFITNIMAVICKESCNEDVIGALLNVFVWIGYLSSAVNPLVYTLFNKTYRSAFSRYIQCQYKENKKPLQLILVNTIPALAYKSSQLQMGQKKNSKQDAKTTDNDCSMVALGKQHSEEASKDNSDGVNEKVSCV
Muscarinic acetylcholine receptor M1 (Homo sapiens), sequence (P11229 whole entry, looked up): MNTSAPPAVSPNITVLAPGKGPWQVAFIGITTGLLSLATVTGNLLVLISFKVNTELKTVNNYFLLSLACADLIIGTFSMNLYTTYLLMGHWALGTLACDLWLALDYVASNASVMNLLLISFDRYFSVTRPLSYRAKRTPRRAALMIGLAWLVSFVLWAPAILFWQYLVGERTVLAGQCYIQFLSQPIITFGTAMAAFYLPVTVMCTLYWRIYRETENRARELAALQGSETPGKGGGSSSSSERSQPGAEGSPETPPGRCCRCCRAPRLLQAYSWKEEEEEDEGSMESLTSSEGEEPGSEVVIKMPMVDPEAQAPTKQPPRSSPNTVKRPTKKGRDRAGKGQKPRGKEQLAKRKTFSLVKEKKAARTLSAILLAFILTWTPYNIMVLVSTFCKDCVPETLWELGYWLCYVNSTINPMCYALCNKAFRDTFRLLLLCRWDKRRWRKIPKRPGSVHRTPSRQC
Gonadotropin-releasing hormone receptor (Homo sapiens), sequence (P30968 whole entry, looked up): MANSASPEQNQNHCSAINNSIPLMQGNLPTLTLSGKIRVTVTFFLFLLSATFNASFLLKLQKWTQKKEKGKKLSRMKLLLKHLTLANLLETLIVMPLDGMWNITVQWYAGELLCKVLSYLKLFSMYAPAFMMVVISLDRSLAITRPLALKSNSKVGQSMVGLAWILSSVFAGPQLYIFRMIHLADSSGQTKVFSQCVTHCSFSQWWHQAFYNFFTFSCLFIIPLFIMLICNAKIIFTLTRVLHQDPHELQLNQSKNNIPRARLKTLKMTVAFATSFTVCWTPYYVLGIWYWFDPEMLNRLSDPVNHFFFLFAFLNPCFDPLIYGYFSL
KiSS-1 receptor (Homo sapiens), sequence (Q969F8 whole entry, looked up): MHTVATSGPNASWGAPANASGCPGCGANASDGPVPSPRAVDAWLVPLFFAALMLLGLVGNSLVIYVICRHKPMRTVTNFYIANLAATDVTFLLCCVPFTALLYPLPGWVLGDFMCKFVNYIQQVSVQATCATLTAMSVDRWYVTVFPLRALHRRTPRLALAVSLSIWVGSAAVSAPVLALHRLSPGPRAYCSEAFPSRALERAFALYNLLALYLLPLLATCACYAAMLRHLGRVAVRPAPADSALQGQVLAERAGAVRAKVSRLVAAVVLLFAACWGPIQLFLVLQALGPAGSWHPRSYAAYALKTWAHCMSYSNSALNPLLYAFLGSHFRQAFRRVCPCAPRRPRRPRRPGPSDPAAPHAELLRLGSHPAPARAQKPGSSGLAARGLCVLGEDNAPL

In the case of `O=C(CN1CCNCC1)NC1CCCCC1`, the Potency entry in experiment [1], in experiment [2], in [3], in experiment [4], in experiment [5] and in [6] was “inactive” throughout. Further, the Potency result in experiment [7], in experiment [8], in [9], in experiment [10], in experiment [11] and in experiment [12] was “inactive” throughout. Further, the Potency entry in experiment [13], in experiment [14], in [15], in experiment [16], in experiment [17] and in experiment [18] was “inactive” throughout. In addition, in [19], the Potency result is “inactive”.
For the compound `Cc1cc(O)c2c(O)c3c(O)cccc3cc2c1`, the Potency result in [1], in experiment [20], in experiment [3], in experiment [6], in experiment [7] and in experiment [8] was “inactive” throughout. Moreover, the Potency entry in experiment [11], in experiment [12], in [13], in experiment [18] and in experiment [19] was “inactive” throughout.
With `Cc1ccccc1N=Nc1ccc(N=Nc2c(O)ccc3ccccc23)c(C)c1`, the Potency result in [1], in [20], in [3], in experiment [4], in experiment [5] and in experiment [6] was “inactive” in each case. Moreover, the Potency entry in experiment [7], in experiment [8], in [10], in experiment [11], in [12] and in [14] was “inactive” each time. Also, the Potency entry in experiment [15], in [16], in experiment [17], in experiment [18] and in experiment [19] was “inactive” in each case.
With `CC(=O)c1ccc(OCC(=O)N2CCCCC2)cc1`, the Potency result in experiment [1], in experiment [20], in [3], in experiment [4], in [5] and in experiment [6] was “inactive” throughout. In addition, the Potency result in experiment [7], in experiment [8], in experiment [9], in experiment [10], in experiment [11] and in experiment [12] was “inactive” in each case. In addition, the Potency entry in [13], in experiment [14], in [16] and in experiment [18] was “inactive” each time.
For the compound `NCCCN1CCOCC1`, the Potency result in experiment [1], in [20], in experiment [3], in [6], in [8] and in experiment [11] was “inactive” throughout. Besides, the Potency entry in [12], in experiment [13], in [14], in [15], in [16] and in experiment [18] was “inactive” each time. In experiment [19], the Potency entry is “inactive”.
Consider `O=C1C=CC(=O)N1`, for which the Potency was 28 µM (active) in [1], 21 µM (active) in experiment [6] and 29.6 µM (active) in [7]. In addition, the Potency result in experiment [20], in experiment [3], in [10], in experiment [11], in [12] and in experiment [13] was “inactive” each time. The Potency result in experiment [18] is “inactive”.
Consider `C/C(CC(C)C)=N\O`, for which the Potency result in experiment [1], in [20], in experiment [3], in [4], in experiment [5] and in experiment [6] was “inactive” throughout. Further, the Potency entry in [7], in experiment [8], in [9], in experiment [10], in experiment [11] and in experiment [12] was “inactive” throughout. Moreover, the Potency result in [14], in [16], in [17], in [18] and in experiment [19] was “inactive” throughout.
With `Cc1cccc(OCC(O)CNC(C)(C)C)c1C` (stereo not given), the Potency result in experiment [1], in [20], in experiment [3], in experiment [4], in experiment [5] and in experiment [6] was “inactive” each time. Besides, the Potency entry in experiment [7], in [8], in [9], in [10], in experiment [11] and in [12] was “inactive” throughout. Also, the Potency entry in experiment [13], in [14], in experiment [15] and in experiment [19] was “inactive” throughout. In addition, the Potency in experiment [16] is 0.0075 µM (active).
With `C=C[Si](OC(C)=O)(OC(C)=O)OC(C)=O`, the Potency result in experiment [1], in [20], in experiment [3], in experiment [5], in experiment [8] and in [9] was “inactive” each time. Further, the Potency entry in experiment [10], in experiment [11], in experiment [12], in [13], in experiment [14] and in experiment [15] was “inactive” throughout. Also, the Potency result in [16], in experiment [17] and in experiment [19] was “inactive” each time.
